Assay results published in PubChem BioAssay (NCI).
About 83,000 compounds went through this panel and 20% of them were active in at least one assay; those are over-represented in the sample as a whole.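 Note: values are percent growth. 100 is the growth of untreated cells, values between 100 and 0 indicate rising inhibition; between -100 and 0 indicates cell death.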 Unmarked numbers belong to inactive results. Calls of active or inactive are those of the source. How the source made its calls: active means growth percent below 10; inactive means the rest.

Assays:
Assay in all cases: NCI-60 one-dose screen, 48 h (100 = growth as untreated, 0 = no growth, -100 = all killed)
Details in all cases: 10 µM unless noted
NCI-H23 lung = test system: NCI-H23 lung
NCI-H226 lung = test system: NCI-H226 lung
NCI-H322M lung = test system: NCI-H322M lung
HOP-62 NSCLC = test system: HOP-62 NSCLC
NCI-H460 lung = test system: NCI-H460 lung
HOP-92 NSCLC = test system: HOP-92 NSCLC
NCI-H522 lung = test system: NCI-H522 lung
A549/ATCC NSCLC = test system: A549/ATCC NSCLC
786-0 renal = test system: 786-0 renal
COLO 205 colon = test system: COLO 205 colon
DU-145 prostate = test system: DU-145 prostate
K-562 leukemia = test system: K-562 leukemia
MALME-3M melanoma = test system: MALME-3M melanoma
MDA-MB-231 breast = test system: MDA-MB-231 breast
RXF 393 renal = test system: RXF 393 renal
SF-268 CNS = test system: SF-268 CNS
SF-295 CNS = test system: SF-295 CNS
SF-539 CNS = test system: SF-539 CNS
UACC-257 melanoma = test system: UACC-257 melanoma
M14 melanoma = test system: M14 melanoma

Row | Structure (SMILES) | growth (NCI-H23 lung) | growth (NCI-H226 lung) | growth (NCI-H322M lung) | growth (HOP-62 NSCLC) | growth (NCI-H460 lung) | growth (HOP-92 NSCLC) | growth (NCI-H522 lung) | growth (A549/ATCC NSCLC) | growth (786-0 renal) | growth (COLO 205 colon) | growth (DU-145 prostate) | growth (K-562 leukemia) | growth (MALME-3M melanoma) | growth (MDA-MB-231 breast) | growth (RXF 393 renal) | growth (SF-268 CNS) | growth (SF-295 CNS) | growth (SF-539 CNS) | growth (UACC-257 melanoma) | growth (M14 melanoma)
1 | Cc1cccc(C)c1Nc1nnc(-c2ccc(F)cc2)o1 | 92.4% | 96.1% | 93.4% | 107% | 104% | 95.5% | 112% | 104% | 112% | 100% | 99.9% | 118% | 96.5% | 104% | 98.5% | 96.2% | 102% | 99.7% | 116% | 96.8%
2 | COCCOCCOCc1n(Cc2ccc3ccccc3n2)c2ccccc2[n+]1Cc1ccc2ccccc2n1 | 12.7% | 37.9% | 47.4% | 20.8% | 16.5% | -22.1% (active) | -1.7% (active) | 39.4% | 77.8% | -31.4% (active) | 35.4% | 19.1% | 5.23% (active) | 17.9% | 66.9% | 22.7% | 52.3% | 26.7% | -5.39% (active) | 26%
3 | COc1ccc(NC(=O)c2sc3nc(C)c(C(C)=O)cc3c2N)cc1 | 98.1% | 95.9% | 95.5% | 99.1% | 96% | 94.6% | 75.2% | 84% | 91.4% | 103% | 102% | 86.2% | 115% | 102% | 105% | 102% | 97.7% | 87.8% | 88.7% | 100%
4 | O=C(CCl)N1CCCc2ccccc21 | 101% | 101% | 94% | 107% | 99.3% | 97.2% | 96.8% | 109% | 104% | 108% | 97.7% | 101% | 98.3% | 99.5% | 89.1% | 94.9% | 95.7% | 103% | 107% | 93.9%
5 | Cc1ccccc1NC(=O)c1sc2nc(C)c(C(C)O)cc2c1N (stereo not given) | 79% | 88.6% | 86% | 45.1% | 35.4% | 47.3% | 32.8% | 36.2% | 57% | 40.5% | 81.8% | 14.4% | 60.2% | 59.4% | 44.9% | 67.5% | 39.5% | 31.7% | 52.5% | 24.7%
6 | COc1cc(C2=NN(C(C)=O)C(c3cccc(Nc4ccnc5cc(C(F)(F)F)ccc45)c3)C2)cc(OC)c1OC (stereo not given) | 62.8% | 66.5% | 68.3% | 63.9% | 57.6% | 25.3% | 55.7% | 53.1% | 58.8% | 50.3% | 55% | 36.8% | 78.9% | 66.1% | 55.3% | 52.6% | 53.8% | 76.6% | 79% | 29.7%
7 | O=C(Nc1ccc(N=Cc2ccccc2O)cc1)NC1C=c2ccccc2=CC1 (stereo not given) | 100% | 87.8% | 98.6% | 101% | 108% | 109% | 93.3% | 87.9% | 98.2% | 117% | 102% | 87% | 99.1% | 92% | 108% | 91.9% | 102% | 100% | 91.6% | 110%
8 | Cc1cc(Cl)cc(CN(Cc2ccccc2)Cc2c(O)ccc3ccccc23)c1O | 93.6% | 104% | 95.7% | 92.3% | 104% | 83.7% | 83% | 98% | 103% | 115% | 98.1% | 101% | 96.7% | 100% | 109% | 90.8% | 104% | 103% | 100% | 104%
9 | NC(=O)c1ccc2nc3c(n2c1)C(=O)C(=O)c1ccccc1-3 | -38.3% (active) | -49.7% (active) | -98.2% (active) | -87.8% (active) | -50.7% (active) | -80.9% (active) | -48.9% (active) | -43.1% (active) | -99.4% (active) | -69% (active) | -96.3% (active) | -28.2% (active) | -97.3% (active) | -17.3% (active) | -96.5% (active) | -70.2% (active) | -98.7% (active) | -98.5% (active) | -98.3% (active) | -88% (active)
10 | Cc1ccc(C(=O)/C(=C/c2ccc([N+](=O)[O-])cc2)S(=O)Cc2ccccc2)cc1 (stereo not given) | 13.6% | 47.1% | 81.6% | 47.9% | 22.1% | 36.9% | -32% (active) | 65.1% | -49.5% (active) | -26.4% (active) | 4.09% (active) | 4.71% (active) | -13.8% (active) | -2.07% (active) | -81.6% (active) | 35.8% | 82.3% | -43.5% (active) | 65.9% | -26.1% (active)
11 | CC(=O)Oc1c2c(nc3c1c1ccccc1n3Cc1ccccc1)-c1ccccc1C2 | 72% | 85.9% | 92.2% | 79.7% | 98.2% | 90.5% | 51% | 85.7% | 91.8% | 97.9% | 99.1% | 78.4% | 102% | 80.4% | 116% | 93.2% | 96% | 94.5% | 93.2% | 88.3%
12 | C[C@H](Oc1cc(-c2cnn(C3CCNCC3)c2)cnc1N)c1c(Cl)ccc(F)c1Cl | 71.6% | 109% | 75.2% | 66.5% | 57.9% | 41.1% | 73.1% | 72% | 49.2% | 46.3% | 77.8% | 5.27% (active) | -38% (active) | 52.2% | 31.6% | 59% | 49.7% | 68.3% | -45% (active) | -51.9% (active)
13 | O=C1CS/C(=N/c2nnc(-c3ccc(O)cc3)s2)N1 | 90% | 105% | 110% | 83.7% | 107% | 111% | 88.6% | 89.9% | 95% | 97.7% | 110% | 95.6% | 101% | 109% | 125% | 108% | 93.9% | 102% | 100% | 103%
14 | COc1ccc2c(c1)/C(=C1\S/C(=N/c3nnc(C)s3)NC1=O)C(=O)N2Cc1ccc(Cl)cc1 | 34.5% | 56.5% | 49.9% | 66.8% | 8.75% (active) | 26% | 45.8% | 36.2% | 49.2% | 79.9% | 52.4% | 38.3% | 72.5% | 89.5% | 75.8% | 46% | 14.9% | 48.7% | 83.6% | 45.6%
15 | O=C1C(=O)c2c(nc3ccc(C(F)(F)F)cn23)-c2ccccc21 | -30.8% (active) | -96.6% (active) | -94.8% (active) | -97.5% (active) | -64.8% (active) | -77.9% (active) | -72.4% (active) | -51.4% (active) | -80.8% (active) | -78.9% (active) | -96.3% (active) | -41.9% (active) | -97.3% (active) | -22.7% (active) | -94.8% (active) | -78.7% (active) | -96.5% (active) | -97.4% (active) | -97.1% (active) | -79.5% (active)
